Assay outcomes: PubChem, The Scripps Research Institute Molecular Screening Center
Compounds with a hit are over-represented: about 1.8% of the library has one in this group of screens.
LYPLA2 counter – LYPLA2 inhibitors, primary screen, counter-screen for PME1 inhibitor project, biochemical, fluorescence polarization, FP-Rh probe ABPP; 0.38% of 320,000 active; recombinant LYPLA2; AID 2177, 2009; inhibition, % at 5.9 µM;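 active = inhibition above the screen-wide mean plus 3 SD, limit set per campaign, cut at about 26% in these data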
Target sequence (O95372 whole entry, looked up): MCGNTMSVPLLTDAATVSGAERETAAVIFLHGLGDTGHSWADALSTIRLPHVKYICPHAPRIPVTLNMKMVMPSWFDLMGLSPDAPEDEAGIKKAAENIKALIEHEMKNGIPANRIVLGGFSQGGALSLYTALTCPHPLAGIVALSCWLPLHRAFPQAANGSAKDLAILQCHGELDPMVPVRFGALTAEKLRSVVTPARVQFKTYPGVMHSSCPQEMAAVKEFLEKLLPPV
PAD4 FP inh – human PAD4 inhibitors, primary screen, biochemical, fluorescence polarization, 1536-well format. recombinant PAD4, RCA probe fluorescence polarization. inhibition, % at 6.36 µM. 0.41% of 330,000 active. AID 485272, 2010;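 active = percent inhibition above a cutoff equal to the mean of all tested compounds plus 3 SD, cut at about 15% in these data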
PME-1 primary – PME-1 inhibitors via competitive probe labeling, primary screen, biochemical, fluorescence polarization, FP-Rh probe, HTS; Protein phosphatase methylesterase 1 (Homo sapiens), Q9Y570; recombinant PME-1; inhibition, % at 5.9 µM; 0.53% of 320,000 active; AID 2130, 2009;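 active = inhibition above the campaign mean of all compounds plus 3 SD, cut at about 26% in these data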;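 also: competitive labeling of PME-1 active site by serine hydrolase directed probe; inhibitors block probe labeling so polarization falls and inhibition rises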
Target sequence (Q9Y570 whole entry, looked up): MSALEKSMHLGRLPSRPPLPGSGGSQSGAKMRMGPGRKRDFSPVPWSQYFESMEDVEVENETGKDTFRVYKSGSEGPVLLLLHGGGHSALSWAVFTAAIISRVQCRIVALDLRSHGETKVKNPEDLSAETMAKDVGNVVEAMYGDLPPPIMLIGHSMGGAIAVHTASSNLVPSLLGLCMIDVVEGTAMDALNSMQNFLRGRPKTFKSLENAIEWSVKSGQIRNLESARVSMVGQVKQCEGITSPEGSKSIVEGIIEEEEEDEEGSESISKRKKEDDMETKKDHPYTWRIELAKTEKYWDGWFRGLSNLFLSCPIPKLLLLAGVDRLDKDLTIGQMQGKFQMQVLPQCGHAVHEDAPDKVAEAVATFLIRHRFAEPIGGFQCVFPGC
Fam108B counter – mouse Fam108B serine hydrolase inhibitors, primary screen, counter-screen for RBBP9 inhibitor project, biochemical, fluorescence polarization; 0.33% of 300,000 active; inhibition, % at 9.51 µM; recombinant Fam108B, FP-Rh probe fluorescence polarization;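 active = inhibition above the screen mean inhibition plus 3 SD, computed separately per campaign, cut at about 18% in these data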;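 also: inhibitors lower polarization as less probe binds the enzyme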
LYPLA1 counter – LYPLA1 inhibitors, primary screen, counter-screen for PME1 inhibitor project, biochemical, fluorescence polarization, FP-Rh probe ABPP | Acyl-protein thioesterase 1 (Homo sapiens), O75608 | 0.16% of 320,000 active | recombinant LYPLA1 | inhibition, % at 5.9 µM;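 active = inhibition above the mean of all tested compounds plus 3 SD, set per campaign, cut at about 14% in these data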;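 also: inhibitors block serine hydrolase probe labeling of LYPLA1 so polarization falls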
GSTO1 counter – inhibitors of recombinant GSTO1, primary screen, counter-screen for RBBP9 inhibitor project, biochemical, fluorescence polarization; 1.1% of 300,000 active; inhibition, % at 5.96 µM; AID 1974, 2009; activity-based probe fluorescence polarization;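 active = inhibition above the campaign mean inhibition plus 3 SD, cut at about 35% in these data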
LYPLA2 confirm – LYPLA2 inhibitors, retest, confirmation, counter-screen for PME1 inhibitor project, biochemical, fluorescence polarization, FP-Rh probe ABPP; shares compounds with LYPLA2 counter; recombinant LYPLA2; inhibition, % at 5.9 µM; 72% of 1,100 active; AID 2232, 2010;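 active = mean inhibition across replicates above the hit cutoff set in the primary screen, cut at about 26% in these data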;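 also: blocked labeling of the enzyme by serine hydrolase FP-Rh probe lowers polarization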
LYPLA2 gel ABPP – LYPLA2 inhibitors in proteome, late-stage follow-up, gel-based competitive ABPP, fluorescence, assay provider. inhibition, % at 20 µM. shares compounds with LYPLA2 counter. AID 652029, 2013. rhLYPLA2 in mouse brain proteome, gel ABPP FP-Rh. 30% of 150 active;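 active = inhibition of LYPLA2 enzyme probe labeling above about 50%, limit read from the data; inactive = inhibition below that limit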;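 also: loss of FP-Rh probe labeling of the LYPLA2 gel band measured as band density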
A number is an active result; 0 = inactive; - = no result given.

SMILES	LYPLA2 counter	PAD4 FP inh	PME-1 primary	Fam108B counter	LYPLA1 counter	GSTO1 counter	LYPLA2 confirm	others
Cc1ccc(NC(=O)CCOc2ccccc2C)cc1C	0	0	0	0	0	0	-
COc1ccccc1N=Cc1c(C)[nH]n(-c2ccc(C)cc2C)c1=O	0	0	0	0	0	0	-
O=C(CN1C(=O)COc2ccc(S(=O)(=O)N3CCOCC3)cc21)Nc1cccc(Cl)c1	33.0	0	0	0	0	0	45.8
Cc1ccc(OCC(=O)N2CC(C)CC(C)C2)c([N+](=O)[O-])n1 (stereo unspecified)	-	0	-	-	-	-	-
Cc1ccc(-n2cc(-c3ccccc3)c3c(N4CCN(C)CC4)ncnc32)cc1	30	0	0	0	0	0	0
Cc1cc(CCCCCCCCc2cc(C)cc(=O)o2)oc(=O)c1	37	0	0	0	0	0	45
Cc1ccc(SCc2cc(=O)n3[nH]c(C)nc3n2)cc1	0	0	0	0	0	0	-
O=C1CC(c2ccc(Cl)cc2)CC(O)=C1C=NCc1ccc(Cl)c(Cl)c1 (stereo unspecified)	27	0	0	0	0	0	58	LYPLA2 gel ABPP=0
COc1cc(C(=O)Nc2ccc(N3CCN(C(=O)c4ccc(C)cc4)CC3)cc2)cc(OC)c1OC	37.9	0	0	0	0	0	50.0	LYPLA2 gel ABPP=0
COc1cc(C(=O)NC(=S)Nc2ccc(Cc3ccncc3)cc2)cc(OC)c1OC	26	0	0	0	0	0	0
COc1cccc(CNC(=O)CN2C(=O)COc3ccc(S(=O)(=O)N4CCCCC4)cc32)c1	0	0	0	0	0	0	-
COc1cc(C2Oc3cc(C4Oc5cc(O)cc(O)c5C(=O)C4O)ccc3OC2CO)ccc1O (stereo unspecified)	60	0	0	0	0	0	69	LYPLA2 gel ABPP=75
OCc1ccccc1OCCCOc1cccc2cccnc12	0	0	0	0	0	0	-
CCCCCCC1CC(CC(=O)Nc2ccc([N+](=O)[O-])cc2)C(=O)O1 (stereo unspecified)	34	0	0	0	0	0	28
COc1cccc(NC(=O)CN2C(=O)COc3ccc(Cl)cc32)c1	45.1	0	0	0	0	0	46.5
O=C(OCC(=O)N1CCc2ccccc21)c1ccccc1[N+](=O)[O-]	49	0	0	-	0	-	56
O=[N+]([O-])c1ccc(N2CCCCC2)nc1N1CCCCC1	0	0	0	0	0	0	-
O=[N+]([O-])c1ccc(Sc2ccccc2)nc1	0	0	0	0	0	0	-
Cc1nc2ccccc2nc1OCC(=O)Nc1ccc2ccccc2c1	33	0	0	0	0	0	0
CN(C(=O)c1ccc(NC(=O)Cc2ccc(NC(=O)C3CCCN(C(=O)C4CCC4)C3)cc2)cc1)C1CC1 (stereo unspecified)	66	0	0	-	0	-	61	LYPLA2 gel ABPP=0
Cc1cccc(NC(=O)CN2C(=O)S/C(=C\c3cccn3-c3cccc(C(=O)O)c3)C2=O)c1	66.5	0	0	0	0	0	63.4	LYPLA2 gel ABPP=94.0
O=C(CNc1cccc2ccccc12)N/N=C/c1ccccn1	0	0	0	0	0	0	-
CCOc1ccc(N2C(=O)CC(N3CCN(c4ccc(C(=O)c5ccncc5)cc4)CC3)C2=O)cc1 (stereo unspecified)	29	0	0	0	0	0	0
COc1cc(C=NNC(=O)C(NC(=O)c2ccccc2)c2n[nH]c(=O)c3ccccc23)ccc1OCC(N)=O (stereo unspecified)	-	-	-	-	-	-	-	LYPLA2 gel ABPP=61
CCOc1ccccc1NC(=O)Nn1cnnc1	0	0	0	0	0	0	-
SMILES	LYPLA2 counter	PAD4 FP inh	PME-1 primary	Fam108B counter	LYPLA1 counter	GSTO1 counter	LYPLA2 confirm	others
COc1cc(OC)cc(C(=O)N[C@H](C(=O)OCC(=O)c2ccc(C)c([N+](=O)[O-])c2)C(C)C)c1	-	0	-	-	-	-	-
Cc1cc(C)cc(C(=O)NC(=S)Nc2ccc(Cc3ccncc3)cc2)c1	34	0	0	0	0	0	41
Cc1nnsc1C(=O)N1CCCC(N2CCN(c3cccc(C(F)(F)F)c3)CC2)C1 (stereo unspecified)	55	0	0	0	0	0	56	LYPLA2 gel ABPP=0
O=C(Cn1cnc2ccccc2c1=O)c1ccc2ccccc2c1	27	0	0	0	0	0	0
C[C@H](CO)N1C[C@H](C)[C@@H](CN(C)S(=O)(=O)c2cccs2)Oc2ccc(NS(=O)(=O)c3ccccc3)cc2CC1=O	-	0	-	-	-	-	-
Cc1ccc(O)c(N)c1	0	0	0	-	0	-	-
O=C(NCc1ccccn1)c1cc(S(=O)(=O)N2CCCCC2)ccc1Cl	0	0	0	-	0	-	-
O=C(Nc1ccncc1)c1cccc(S(=O)(=O)N2CCN(c3ccc(F)cc3)CC2)c1	40	0	0	0	0	0	0
CC(C)(C)C(=O)Nc1ccc(S(=O)(=O)N2CCC(c3nc4ccccc4[nH]3)CC2)cc1	0	0	0	0	0	0	-
CC(=O)Nc1cccc(Oc2ncccc2[N+](=O)[O-])c1	0	0	0	0	0	0	-
CCCCCCNC(=O)c1cn(CC)c2cc(N3CCN(C)CC3)c(F)cc2c1=O	0	0	0	0	0	0	-
CC1CCCC(C)N1C(=O)COC(=O)CCC1CCCC1 (stereo unspecified)	36	0	0	0	0	0	0
N#CCCSc1ccccc1NC(=O)c1cc(=O)c2ccccc2o1	0	0	0	0	0	0	-
COc1cccc(NC(=O)CN2C(=O)COc3ccc(S(=O)(=O)N4CCOCC4)cc32)c1	37.9	0	0	0	0	0	35.2
O=C1[C@H]2[C@@H](c3ccc(Cl)cc3)N3C(=O)N(c4cccc(Cl)c4)C(=O)[C@@]3(Cc3ccccc3)[C@H]2C(=O)N1C1CCCCC1	0	0	0	0	0	0	-
Nc1ncnc2c1ncn2[C@@H]1O[C@H](CNCc2ccc(OCC(=O)Nc3nccs3)cc2)[C@@H](O)[C@H]1O	-	0	-	-	-	-	-
Cc1ccccc1Sc1ccc([N+](=O)[O-])cn1	34	0	0	0	0	0	31
Cc1ccc(NC(=O)CN2C(=O)S/C(=C\c3cc(C)n(-c4ccc(C(=O)O)cc4)c3C)C2=O)cc1	41.7	0	0	0	0	0	43.1
CC(C(=O)N1c2ccccc2CC1C)N1CCN(S(=O)(=O)c2ccccc2F)CC1 (stereo unspecified)	0	0	0	-	0	-	-
COc1ccc(CC(=O)Oc2ccc(C(C)(C)C)cc2)cc1S(=O)(=O)N1CCOCC1	0	0	0	0	0	0	-
